Laboratory results reported in PubChem BioAssay AID1159580 (chemical genetic matrix, 2015).
“And” between values parts separate entries of the source, which are not always exact repeats. Equal values may be shown once. In all, about 5,500 compounds went through this assay and about 2,000 (36%) were called active. Inconclusive results (about 18%) are left out. Rule as the data show it: active = normalized growth mostly below about 0.91 (no sharp cut-off); inconclusive = no clear call, values can overlap the other calls; inactive = mostly above about 0.92. The list shows a part of the results.

Assay: chemical genetic growth profiling, strain panel (AID 1159580);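 also: tested at 20 µM; growth read once vehicle control cultures reached saturation at 30 °C; 1 = growth at the plate median or of vehicle wells; lower values mean less growth of the strain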
Details: S. cerevisiae deletion strains, growth OD

Measured: normalized growth

N#CC(O[C@@H]1O[C@H](CO[C@@H]2O[C@H](CO)[C@@H](O)[C@H](O)[C@H]2O)[C@@H](O)[C@H](O)[C@H]1O)c1ccccc1 (some centres not stated)
inactive: locus YAL013W, strain DEP1, active compounds read low 1 | locus YAL021C, strain ccr4, active compounds read low 0.965 | locus YAL026C, strain drs2, active compounds read low 0.99 | locus YAL030W, strain snc1, active compounds read low 0.986 | locus YBL061C, strain skt5, active compounds read low 0.97 | locus YBR009C, strain hhf1, active compounds read low 0.987 | locus YBR021W, strain FUR4, active compounds read low 0.986 | locus YBR023C, strain chs3, active compounds read low 0.979 | locus YBR171W, strain sec66, active compounds read low 0.975 | locus YBR229C, strain ROT2, active compounds read low 0.993 | locus YBR231C, strain swc5, active compounds read low 0.981 | locus YBR279W, strain paf1, active compounds read low 0.981 | locus YCL011C, strain gbp2, active compounds read low 0.986 | locus YCL016C, strain dcc1, active compounds read low 0.983 | locus YCL029C, strain bik1, active compounds read low 1 | locus YCL061C, strain MRC1, active compounds read low 0.99 | locus YCL069W, strain vba3, active compounds read low 0.988 | locus YCR088W, strain abp1, active compounds read low 0.975 | locus YDL005C, strain med2, active compounds read low 0.967 | locus YDL035C, strain GPR1, active compounds read low 1.01 | locus YDL040C, strain nat1, active compounds read low 0.976 | locus YDL074C, strain BRE1, active compounds read low 1.01 | locus YDL101C, strain DUN1, active compounds read low 1 | locus YDL185W, strain tfp1, active compounds read low 0.975 | locus YDL192W, strain arf1, active compounds read low 0.998 | locus YDR001C, strain nth1, active compounds read low 0.988 | locus YDR069C, strain doa4, active compounds read low 0.975 | locus YDR101C, strain arx1, active compounds read low 0.995 | locus YDR137W, strain rgp1, active compounds read low 1.01 | locus YDR150W, strain NUM1, active compounds read low 1.01 | locus YDR159W, strain sac3, active compounds read low 0.961 | locus YDR162C, strain NBP2, active compounds read low 1.04 | locus YDR195W, strain ref2 0.945 | locus YDR297W, strain sur2, active compounds read low 0.992 | locus YDR318W, strain mcm21, active compounds read low 1 | locus YDR334W, strain swr1, active compounds read low 0.984 | locus YDR335W, strain msn5, active compounds read low 0.988 | locus YDR388W, active compounds read low 0.991 | locus YDR392W, strain spt3, active compounds read low 0.974 | locus YDR502C, strain sam2, active compounds read low 1.02 | locus YEL003W, strain gim4, active compounds read low 0.99 | locus YEL037C, strain rad23, active compounds read low 0.982 | locus YEL061C, strain CIN8 (second series), active compounds read low 0.991 | locus YEL061C, strain CIN8, active compounds read low 1 | locus YER015W, strain faa2, active compounds read low 0.987 | locus YER016W, strain bim1, active compounds read low 0.977 | locus YER110C, active compounds read low 0.996 | locus YER111C, strain swi4, active compounds read low 0.982 | locus YER155C, strain BEM2 (second series), active compounds read low 0.966 | locus YER155C, strain BEM2, active compounds read low 0.992 | locus YER167W, strain BCK2, active compounds read low 1 | locus YFR010W, strain ubp6, active compounds read low 0.977 | locus YGL078C, strain dbp3, active compounds read low 0.989 | locus YGL086W, strain mad1, active compounds read low 0.995 | locus YGL167C, strain pmr1, active compounds read low 0.98 | locus YGL173C, strain kem1, active compounds read low 0.963 | locus YGL227W, strain vid30, active compounds read low 0.97 | locus YGL240W, strain doc1, active compounds read low 0.971 | locus YGL248W, strain PDE1, active compounds read low 1.05 | locus YGL253W, strain hxk2, active compounds read low 0.985 | locus YGR135W, strain pre9, active compounds read low 0.985 | locus YGR252W, strain gcn5, active compounds read low 0.987 | locus YHR013C, strain ard1, active compounds read low 0.964 | locus YHR027C, strain rpn1, active compounds read low 0.98 | locus YHR030C, strain SLT2, active compounds read low 1 and 0.975 | locus YHR079C, strain IRE1 (second series), active compounds read low 0.99 | locus YHR079C, strain IRE1, active compounds read low 0.971 | locus YHR094C, strain hxt1, active compounds read low 0.978 | locus YHR129C, strain ARP1, active compounds read low 1 | locus YHR142W, strain chs7, active compounds read low 0.983 | locus YHR200W, strain rpn10, active compounds read low 1 | locus YIL066C, strain RNR3, active compounds read low 1.03 | locus YIL073C, strain SPO22, active compounds read low 1.02 | locus YIL125W, strain kgd1, active compounds read low 0.996 | locus YIR030C, strain dcg1, active compounds read low 0.992 | locus YJL092W, strain hpr5, active compounds read low 0.987 | locus YJL095W, strain BCK1 (second series), active compounds read low 0.971 | locus YJL095W, strain BCK1, active compounds read low 1.06 and 1.01 | locus YJL115W, strain asf1, active compounds read low 0.977 | locus YJL129C, strain trk1, active compounds read low 0.967 | locus YJL134W, strain LCB3, active compounds read low 0.993 | locus YJL154C, strain vps35, active compounds read low 0.979 | locus YJL164C, strain tpk1, active compounds read low 0.98 | locus YJL166W, strain qcr8, active compounds read low 0.982 | locus YJL168C, strain set2, active compounds read low 0.993 | locus YJL187C, strain SWE1 (second series), active compounds read low 1.02 | locus YJL187C, strain SWE1, active compounds read low 0.994
